Assay results as given in PubChem BioAssay AID651558 (National Center for Advancing Translational Sciences (NCATS), 2012).
About 480 (40%) of roughly 1,200 compounds were called active. Inconclusive results (about 29%) are left out. Calls follow the shape of the dose curve; as a rule, active = well fitted inhibition curve with a large enough effect; inconclusive = small, poorly fitted or top-dose-only effect; inactive = no such curve, though single readings can be large or run the other way. The list shows a part of the results.
Potency is read from the fitted curve at half-maximal effect.

Test: qHTS Assay to Find Inhibitors of Chronic Active B-Cell Receptor Signaling: Hit Validation in Primary Screen; also: nearly all actives have a fitted effect of over 75% in size
Conditions: ABC-DLBCL IkB-luc/CBR ratio luminescence, 4 h; series mostly up to 46.1 µM
Summary of the method: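 TMD8 ABC-DLBCL cells carrying doxycycline-inducible IkBa-green luciferase fusion and free red luciferase, 0.5% FBS, dosed 46 uM–3 nM with doxycycline for 4 h at 37C. Green/red luminescence ratio normalized to basal and 10 uM MG-132.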
In the case of `CCN1C(=O)C(O)(C2COC(C)(C)CC2=O)c2cc(Br)ccc21` (configuration not stated), the Potency is reported as 18.4 µM (active).
For `CCOc1ccc(NC(=S)N(CCc2c(C)[nH]c3ccccc23)Cc2cccnc2)cc1`, the Potency was “inactive”.
For `Cc1nn(-c2ccccc2)c(C)c1/C=N/NC(=O)c1cc(-c2ccccc2)n[nH]1`, the Potency was 2.31 µM (active).
With `COc1cc(OC)c2c(-c3cccc(-c4ccc(NC(C)=O)cc4)c3)cc(=O)oc2c1` the Potency was 2.59 µM (active).
In the case of `Cc1ccc(/C(C#N)=C\c2ccc(N3CCOCC3)o2)cc1`, the Potency is reported as “inactive”.
For `CCCc1nnc(NC(=S)Nc2ccccc2)s1`, the Potency was 0.164 µM (active).
With `COc1cc(OC)c2c(-c3cccc(-c4ccc(OC)c(F)c4)c3)cc(=O)oc2c1` the Potency was 1.16 µM (active).
For `COc1cc(OC)c2c(-c3cccc(-c4ccc(O)cc4)c3)cc(=O)oc2c1`, the Potency was 2.59 µM (active).
For `Cc1nn(-c2ccccc2)c(C)c1/C=N/NC(=O)c1cc(-c2cccs2)[nH]n1`, the Potency was 3.26 µM (active).
For `COc1ccc(-c2cccc(-c3cc(=O)oc4cc(OC)cc(OC)c34)c2)cc1`, the Potency was 1.16 µM (active).
In the case of `COc1cc(OC)c2c(-c3cccc(-c4cccc(N)c4)c3)cc(=O)oc2c1`, the Potency is reported as 6.51 µM (active).
In the case of `Cc1ccc(C)c(NC(=S)N=Nc2c(O)n(C)c3ccc(S(=O)(=O)N4CCOCC4)cc23)c1`, the Potency is reported as “inactive”.
For `Cc1[nH][nH]c(=O)c1C(c1c(C)[nH][nH]c1=O)c1cn(Cc2ccc(F)cc2)c2ccccc12`, the Potency was 14.6 µM (active).
For `Cc1cc(Cl)n2c(nc3ccccc32)c1C#N`, the Potency was 1.84 µM (active).
With `CCCn1nnc(NC(=S)NC(=O)c2ccc(-c3ccc(Br)cc3)o2)n1` the Potency was “inactive”.
With `COc1ccc(OCC(O)CN2CCN(c3ccccc3)CC2)cc1` (configuration not stated) the Potency was “inactive”.
With `Cc1cccc(C)c1NC(=O)CNC(=O)CNC(=O)Cc1cccc2ccccc12` the Potency was “inactive”.
With `COc1cc(OC)c2c(-c3cccc(-c4ccc(N(C)C)cc4)c3)cc(=O)oc2c1` the Potency was 2.06 µM (active).
With `O=C1N[C@H]2CC=C[C@H]2Nc2ccccc21` the Potency was “inactive”.
In the case of `CCOC(=O)c1c(C)c(C(=O)OCC)n(C)c1C`, the Potency is reported as 6.51 µM (active).
With `Cc1ccc(-c2cc(C(=O)N/N=C/c3c(C)nn(-c4ccccc4)c3C)[nH]n2)cc1` the Potency was 2.31 µM (active).
With `CCc1nnc(NC(=S)Nc2ccccc2)s1` the Potency was 0.651 µM (active).
For `CCOc1ccccc1CNS(=O)(=O)c1ccc(-c2cnc(C3CC3)o2)cc1`, the Potency was 7.31 µM (active).
With `COc1cc(OC)c2c(-c3cccc(-c4sccc4C(C)=O)c3)cc(=O)oc2c1` the Potency was 5.17 µM (active).
With `CCc1nnc(NC(=O)CSc2nnc(-c3ccccc3NC(=O)c3ccccc3)o2)s1` the Potency was “inactive”.
For `COc1cc2nc(=S)n3[nH]c(CCn4nc(C)cc4C)nc3c2cc1OC`, the Potency was “inactive”.
With `CCCC(=O)O[C@]1(C(=O)CO)CC[C@H]2[C@@H]3CCC4=CC(=O)CC[C@]4(C)[C@H]3[C@@H](O)C[C@@]21C` the Potency was “inactive”.
